In PubChem BioAssay (Tox21):
Inconclusive results are not listed. A call without a number means that no potency is given here. A number with no mark means an inactive call. Activity calls are given as the source filed them. The call rests on the fitted dose curve.

These compounds were tested against 5-hydroxytryptamine receptor 2A (Homo sapiens) (UniProt P28223) (assay: 5-hydroxytryptamine receptor 2A (HTR2A) small molecule antagonists, cell-based qHTS assay (AID 1963586; further: nearly all actives have a fitted effect of over 45% in size)). Conditions: HTR2A-CHO cells, DOI-induced calcium flux, fluorescence; series mostly up to 61.5 µM.
Sequence of 5-hydroxytryptamine receptor 2A (Homo sapiens) (P28223 whole entry, looked up): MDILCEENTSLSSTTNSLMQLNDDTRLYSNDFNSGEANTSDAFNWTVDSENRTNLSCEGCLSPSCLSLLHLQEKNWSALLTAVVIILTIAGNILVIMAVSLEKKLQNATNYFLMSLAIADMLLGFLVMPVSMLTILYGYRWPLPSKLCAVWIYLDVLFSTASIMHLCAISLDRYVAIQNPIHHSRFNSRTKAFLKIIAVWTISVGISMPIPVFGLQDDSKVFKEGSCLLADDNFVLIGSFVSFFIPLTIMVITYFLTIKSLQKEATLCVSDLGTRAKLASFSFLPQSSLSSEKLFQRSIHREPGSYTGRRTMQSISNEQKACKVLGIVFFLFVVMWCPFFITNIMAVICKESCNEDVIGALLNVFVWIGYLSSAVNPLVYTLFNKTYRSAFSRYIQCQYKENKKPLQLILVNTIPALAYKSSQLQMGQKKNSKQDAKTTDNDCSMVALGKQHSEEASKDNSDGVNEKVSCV
Source text: National Center for Advancing Translational Sciences [NCATS]
Division of Preclinical Innovation [DPI]
U.S. Environmental Protection Agency [EPA]
National Institutes of Environmental Health Sciences [NIEHS]
National Toxicology Program [NTP]
U.S. Food and Drug Administration [FDA]
The HTR2A receptor is a subtype of the 5-HT2 receptor that belongs to the serotonin receptor family and is a G protein-coupled receptor (GPCR). The HTR2A-CHO cell line stably expressing human 5-hydroxytryptamine receptor 2A (HTR2A) can be used for screening antagonists of interactions between 5-HT2 and its ligands. The HTR2A-CHO calcium flux assay is a homogeneous fluorescence-based assay for detecting the intracellular calcium level using FDSS kinetic plate reader system.
Tox21 Assay Protocol Summary:
HTR2A-CHO cells were dispensed at 2000 cells/3uL/well in 1536-well black-clear bottom plates using a Multidrop Dispenser. After the assay plates were incubated at a 37 C/5% CO2 incubator for 18 h, 3 uL of Dye Loading Buffer was transferred to the assay plate by a Flying Reagent Dispenser. The assay plates were incubated at 37 C for 1h. For antagonist mode, 23 nL of compounds dissolved in DMSO, positive controls or DMSO only was transferred to the assay plate by a pin tool. After 5 min incubation at room temperature, 1.5 uL of 4-Iodo-2,5-dimethoxy-alpha-methylbenzeneethanamine hydrochloride (DOI) at 4nM was added to each well. The fluorescence intensity in the plates was measured using FDSS 7000EX kinetic plate reader for 3 min at 1 sec intervals.
Potency means the concentration at half of the fitted maximal effect.

Row | SMILES | Potency | activity, negative = inhibition
1 | Cc1ccc(C(=O)C(=O)O)cc1C | inactive | 
2 | O=[Si]=O | inactive | 
3 | CC(=O)/C=C/C1C(C)=CCCC1(C)C (stereo not given) | inactive | 
4 | O=C(O)c1ccc(OCCCOc2ccc(C(=O)O)cc2)cc1 | inactive | 
5 | CCOC(=O)NCCC[Si](OCC)(OCC)OCC | inactive | 
6 | ClCCCl | inactive | 
7 | CO[C@@H]1[C@@H](O[C@@H]2O[C@H](C)[C@@H](O[C@H]3C[C@@](C)(O)[C@@H](O)[C@H](C)O3)[C@H](N(C)C)[C@H]2O)[C@@H](CC=O)C[C@@H](C)[C@@H](O[C@@H]2CC[C@H](N(C)C)[C@@H](C)O2)/C=C/C=C/C[C@@H](C)OC(=O)C[C@H]1OC(C)=O | inactive | 
8 | C[Si](C)(C)Cl | inactive | 
9 | O=C1OC2(c3ccccc31)c1cc(Br)c(O)c(Br)c1Oc1c2cc(Br)c(O)c1Br | inactive | 
10 | OC1(c2ccc(Cl)cc2)CCNCC1 | inactive | 
11 | O=C(O)/C=C/c1cnc[nH]1 | inactive | 
12 | CC(=O)CCC(C)C | inactive | 
13 | Cc1cc(C)cc(O)c1 | inactive | 
14 | C=CC(C)(CCC=C(C)C)OC(=O)CC (stereo not given) | inactive | 
15 | CC(C)NC(=O)c1ccccc1N | inactive | 
16 | CCCO[Si](OCCC)(OCCC)OCCC | inactive | 
17 | O=c1cccc[nH]1 | inactive | 
18 | O=C(O)c1cc2ccccc2nc1C(=O)O | inactive | 
19 | CC(C)(C)c1n[nH]c(=O)n(N)c1=O | inactive | 
20 | CCCCCCCCS(=O)(=O)Cl | inactive | 

Row | SMILES | Potency | activity, negative = inhibition
21 | CN(C)c1cccc(O)c1 | inactive | 
22 | Cc1ccc2oc(=O)ccc2c1 | inactive | 
23 | CC(C)CCCCCOC(=O)CS | 1.88 µM (active) | 
24 | CC(C)CCCC(C)CCCC(C)CCCCC(C)CCCC(C)CCCC(C)C (stereo not given) | inactive | 
25 | CC(=O)CC(=O)Nc1ccccc1 | inactive | 
26 | CC1(C)[C@H]2CC[C@](C)(C2)[C@H]1O | inactive | 
27 | NS(=O)(=O)c1cc2c(cc1C(F)(F)F)NC(Cc1ccccc1)NS2(=O)=O (stereo not given) | inactive | 
28 | CN1C(=O)CC(C)(c2ccccc2)C1=O (stereo not given) | inactive | 
29 | CNCCO | inactive | 
30 | O=CC1CC=CCC1 (stereo not given) | inactive | 
31 | Nc1c(Br)cc([N+](=O)[O-])cc1Br | inactive | 
32 | Cc1cc(C)c(N=Nc2c(O)c(S(=O)(=O)O)cc3cc(S(=O)(=O)O)ccc23)cc1C |  | -22.1% [at 5.62 µM]
33 | Cc1oc(C)c(C(=O)Nc2ccccc2)c1C | inactive | 
34 | CC(=O)O[C@@H]1C[C@@H]2CC[C@@]1(C)C2(C)C | inactive | 
35 | CN(C)c1ccc(/C=C/c2ccc([N+](=O)[O-])cc2)cc1 |  | -0.541% [at 5.62 µM]
36 | Cc1ccc(C(=O)Nc2ccc(S(=O)(=O)O)c3cc(S(=O)(=O)O)cc(S(=O)(=O)O)c23)cc1NC(=O)c1cccc(NC(=O)Nc2cccc(C(=O)Nc3cc(C(=O)Nc4ccc(S(=O)(=O)O)c5cc(S(=O)(=O)O)cc(S(=O)(=O)O)c45)ccc3C)c2)c1 | inactive | 
37 | C=CCOCC(CO)(COCC=C)COCC=C | inactive | 
38 | CCC(=O)OC(C)(C)C1CC=C(C)CC1 (stereo not given) | inactive | 
39 | CCSC(=O)N(CC)CC | inactive | 
40 | FC(F)(F)c1cccc(Cl)c1 | inactive | 
